About 14,000 (4.5%) of roughly 310,000 compounds showed an effect of 50% or more. The effect is printed as a negative number. The list comes from a sample in which strong results are over-represented; it also holds similar structures and randomly drawn compounds.
molecular target: human ether-à-go-go-related gene (hERG) potassium channel (human, UniProt Q12809); test: primary screen, population patch clamp on CHO cells stably expressing hERG; higher = less effect of the substance
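Note: peak tail current of the secondary pulse compared with the same well before compound.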

human ether-à-go-go-related gene (hERG) potassium channel, sequence (Q12809 whole entry, looked up): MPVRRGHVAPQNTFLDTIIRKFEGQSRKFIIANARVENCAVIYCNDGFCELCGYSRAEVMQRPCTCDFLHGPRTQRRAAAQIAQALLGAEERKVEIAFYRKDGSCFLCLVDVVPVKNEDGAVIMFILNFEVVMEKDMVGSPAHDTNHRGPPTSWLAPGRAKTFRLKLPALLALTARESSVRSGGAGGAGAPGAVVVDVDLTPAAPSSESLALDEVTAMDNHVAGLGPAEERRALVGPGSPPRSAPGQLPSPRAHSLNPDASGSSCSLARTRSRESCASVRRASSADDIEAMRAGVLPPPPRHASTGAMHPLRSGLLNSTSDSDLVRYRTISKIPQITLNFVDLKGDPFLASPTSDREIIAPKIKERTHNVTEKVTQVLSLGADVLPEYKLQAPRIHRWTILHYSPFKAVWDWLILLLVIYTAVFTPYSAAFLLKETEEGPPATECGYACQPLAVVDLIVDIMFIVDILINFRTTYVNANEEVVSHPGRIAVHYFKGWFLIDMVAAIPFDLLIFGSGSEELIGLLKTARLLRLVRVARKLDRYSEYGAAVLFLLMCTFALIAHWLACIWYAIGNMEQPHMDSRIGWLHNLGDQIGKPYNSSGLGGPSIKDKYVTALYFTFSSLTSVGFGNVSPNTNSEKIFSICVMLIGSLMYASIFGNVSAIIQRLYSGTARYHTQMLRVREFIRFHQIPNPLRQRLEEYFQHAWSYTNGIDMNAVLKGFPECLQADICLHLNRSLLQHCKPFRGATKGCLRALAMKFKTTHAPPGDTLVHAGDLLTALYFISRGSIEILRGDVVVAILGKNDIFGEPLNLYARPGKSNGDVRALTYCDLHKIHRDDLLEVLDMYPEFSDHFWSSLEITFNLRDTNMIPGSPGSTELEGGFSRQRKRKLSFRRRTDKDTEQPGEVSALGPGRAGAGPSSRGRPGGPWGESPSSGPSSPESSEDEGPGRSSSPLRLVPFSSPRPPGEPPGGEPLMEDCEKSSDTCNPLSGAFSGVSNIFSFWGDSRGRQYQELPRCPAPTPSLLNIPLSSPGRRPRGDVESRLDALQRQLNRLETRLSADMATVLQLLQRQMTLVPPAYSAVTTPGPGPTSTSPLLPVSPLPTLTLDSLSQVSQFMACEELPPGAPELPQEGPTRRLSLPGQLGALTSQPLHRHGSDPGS

| Compound | hERG current change (%, negative = inhibition) at 10uM |
| --- | --- |
| CC(=NCc1cccnc1)c1c(O)n(-c2ccc(C)cc2)c(=O)[nH]c1=O | -8.92% |
| CC1CCCCN1CC(=O)NC(=O)NCc1ccccc1 (centres unmarked) | 16.8% |
| CCS(=O)(=O)c1ccc(C(=O)Nc2cccc(Cl)c2)c(Cl)c1Cl | -3.97% |
| Cc1ccc(-c2noc(CN3CCN(C(c4ccccc4)c4ccccc4)CC3)n2)cc1 | 7.84% |
| CC(OC(=O)c1cc(S(=O)(=O)N2CCOCC2)ccc1Br)C(=O)N1CCOCC1 (centres unmarked) | -12% |
| CCN(CC)CC(=O)n1c2c(c3ccccc31)CCCC2 | -34.2% |
| COc1ccc(N2CCN(c3nc4c(c(=O)n(C)c(=O)n4C)n3CCCc3ccccc3)CC2)cc1 | 13.4% |
| Cc1ccc(C(=O)N2CCCC(C(=O)Nc3cccc(-c4ccc(F)cc4)c3)C2)cn1 (centres unmarked) | -29.1% |
| CN(C)S(=O)(=O)c1ccc(N2CCCC2)c(C(=O)N2CCN(S(=O)(=O)c3cccc(F)c3)CC2)c1 | -10.7% |
| Cc1ccccc1CS(=O)(=O)CCC(=O)NCCN1CCN(c2cccc(Cl)c2)CC1 | -42.5% |
| Cc1cccc(NS(=O)(=O)c2ccc3nc(-c4ccccc4)[nH]c3c2)c1C | 11.8% |
| COc1ccc(NC(=O)N2C3CCCC2CC(NC(=O)c2ccccc2)C3)cc1 (centres unmarked) | -15.9% |
| COc1ccc(C(CNC(=O)c2ccc(Cl)c(NC(=O)c3cccs3)c2)N2CCCC2)cc1 (centres unmarked) | -70.9% |
| CN1C(C(=O)NCc2cccc(Br)c2)CC2Cn3c(nc4cc5ccccc5cc43)C21 (centres unmarked) | -62% |
| CC(C)(C)c1ccc(OCC(=O)NCCN2CCCC2)cc1.Cl | -33.7% |
| COc1cccc(CNC(=O)C2CCN(S(=O)(=O)c3ccc(C)cc3)CC2)c1 | -50.4% |
| CCN1CCN(c2cc(C)c3cc(NC(=O)c4ccc(OC)c(OC)c4)ccc3n2)CC1 | -46% |
| O=C(c1ccccc1F)N1CCN(c2ccc([N+](=O)[O-])c(NCc3cccnc3)c2)CC1 | -45.5% |
| CCCc1cc(=O)n2nc(N3CCC(C(=O)NCc4ccc(C)o4)CC3)sc2n1 | -61.6% |
| CCC(=O)N1CC(=O)Nc2ccc(Br)cc2C1c1ccccc1 (centres unmarked) | -11.6% |
| CC(=O)N(C)c1ccc(N2CCOCC2)c2c1C(=O)c1ccccc1C2=O | -0.974% |
| Fc1cccc(CN2CCN(c3nc4nonc4nc3NC3CC3)CC2)c1 | -10.3% |
| CCN(CC)CCOC(=O)c1cccc(Br)c1.Cl | -40.6% |

Reference: article PMC4336329 (PLoS ONE, 2015)
